Bioassay records (PubChem)
This is a sample that favours compounds with a hit; in the whole collection about 0.97% have one here.
FadD28 FP inh – M. tuberculosis FadD28 bisubstrate binding inhibition; FadD28 bisubstrate probe binding, fluorescence polarization; inhibition, % at 12.5 µM; 360,000 compounds, 0.22% hits; in the data active = inhibition above about 8.5%, passing the limit was not always enough
UGM FP inh – Mtb UDP-galactopyranose mutase inhibition; 320,000 compounds, 0.06% hits; AID 504406; purified UGM, fluorescence polarization probe displacement; P9WIQ1; inhibition, % at 10 µM; in the data active = inhibition above about 10%, passing the limit was not always enough
Mtb BioA inh – BioA (M. tuberculosis) enzyme inhibition. 360,000 compounds, 0.096% hits. inhibition, % at 9.99 µM. AID 602481. purified M. tuberculosis BioA enzyme, plate reader; in the data active = inhibition above about 40%
RecA splice inh – Mtb RecA intein splicing inhibition | P9WHJ3 | cell-free RecA intein splicing, fluorescence | inhibition, % (concentration not given with the values) | 290,000 compounds, 0.75% hits; in the data active = inhibition above about 30%;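 also: 0% = vehicle wells and 100% = reference inhibitor control wells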
Rv3671c protease – Rv3671c (M. tuberculosis) protease inhibition; P9WHR9; inhibition, % at 5.96 µM; 320,000 compounds, 0.048% hits; AID 2606; in the data active = inhibition above about 38%;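 also: extracellular domain of Rv3671c used as enzyme; 0% = enzyme with DMSO and 100% = no enzyme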
TcdB inh – blocks C. difficile toxin B glycohydrolase activity; AID 652162; 350,000 compounds, 0.24% hits; TcdB glycohydrolase enzymatic assay, plate reader; inhibition, % at 9.99 µM; P18177; in the data active = inhibition above about 10%
GFP chromo cs – counter-screen GFP chromophore formation inhibition. EC50, µM. shares compounds with RecA splice inh. cell-free GFP chromophore formation, fluorescence. AID 434968. 2,100 compounds, 83% hits; call rule not given here
An asterisk follows results filed as active.

Screening CCN(CC)S(=O)(=O)c1ccc(NC(=O)c2ccc(NS(C)(=O)=O)cc2)cc1 returned FadD28 FP inh -4.5, UGM FP inh -2.8, Mtb BioA inh -1.8, RecA splice inh 0.4 and Rv3671c protease -8.6.
`CC(C)(C)c1csc(Sc2ccc([N+](=O)[O-])cn2)n1` gave FadD28 FP inh -1.4, UGM FP inh 0.2, Mtb BioA inh -1.8, RecA splice inh 31.9*, Rv3671c protease 3.5, TcdB inh 1.4 and GFP chromo cs 9.2*.
`Cc1ccc(-c2[nH]nc3c2C(C)C(C#N)=C(N)O3)cc1` (stereo unspecified) gave FadD28 FP inh -1.1, UGM FP inh 0.1, Mtb BioA inh 0.1, RecA splice inh 88.2*, Rv3671c protease -2.2 and GFP chromo cs 0.496*.
Screening CO[C@@H]1CN(C)C(=O)c2cc(NC(C)=O)ccc2OC[C@H](C)N(C(=O)c2ccccn2)C[C@@H]1C returned Mtb BioA inh -5.5 and TcdB inh 0.0.
Screening Oc1ccc(NC(=S)N=Nc2c(O)[nH]c3ccc(Br)cc23)cc1 returned FadD28 FP inh 1.7, Mtb BioA inh -1.1, RecA splice inh 67.5*, TcdB inh -0.8 and GFP chromo cs >38.
Screening COc1cc2c(cc1OC)C1(Nc3c-2c(Cc2ccccc2)nn3-c2ccccc2)C(=O)Nc2ccccc21 (stereo unspecified) returned FadD28 FP inh -3.1, UGM FP inh -1.8, Mtb BioA inh -0.5, RecA splice inh 35.0*, Rv3671c protease -14.0 and GFP chromo cs >38.
O=C(O)c1ccc(/C=N/NC(=S)NCCN2CCOCC2)cc1 was read as FadD28 FP inh -1.0, UGM FP inh -0.6, Mtb BioA inh -1.5, RecA splice inh -2.0, Rv3671c protease -2.5 and TcdB inh 10.6*.
Screening CCCNC(=O)C[C@@H]1C[C@H]2c3cc(NC(=O)Nc4ccc(F)cc4)ccc3O[C@H]2[C@H](CO)O1 returned Mtb BioA inh -0.4 and TcdB inh 1.3.
`CCOC(=O)c1cc2cc3ccccc3cc2[nH]1` gave FadD28 FP inh -2.0, UGM FP inh -2.0, Mtb BioA inh 2.3, RecA splice inh 43.7*, Rv3671c protease -13.6 and GFP chromo cs >38.
`COc1ccc(Nc2cnn(-c3nc4ccccc4s3)c(=O)c2Cl)cc1` gave FadD28 FP inh -4.7, UGM FP inh 0.0, Mtb BioA inh 1.5, RecA splice inh 47.4*, Rv3671c protease -3.4, TcdB inh 0.4 and GFP chromo cs 6.74*.
`CCOc1cc(CNc2ccc3cn[nH]c3c2)ccc1OC` gave FadD28 FP inh -5.3, UGM FP inh -1.2, Mtb BioA inh 5.7, RecA splice inh 77.1*, Rv3671c protease -17.7 and GFP chromo cs 11.8*.
Screening Cc1cc(-c2ccc(NS(=O)(=O)c3ccccc3)c(C)c2)ccc1NS(=O)(=O)c1ccccc1 returned FadD28 FP inh -1.4, Mtb BioA inh -0.9 and TcdB inh 11.9*.
COc1ccc2c3c([nH]c2c1)[C@@H](CO)N(Cc1nccs1)CC31CCN(C(=O)C2CC2)CC1 was read as TcdB inh -0.9.
For O=C(c1c[nH]c(C(=O)C(Cl)(Cl)Cl)c1)c1ccccc1Br the results were FadD28 FP inh -0.5, UGM FP inh 2.9, RecA splice inh 51.3*, Rv3671c protease -3.2, TcdB inh 1.4 and GFP chromo cs 26.1*.
COc1ccc2c3c([nH]c2c1)[C@@H](CO)N(Cc1ccccn1)CC31CCN(C(=O)c2ccccn2)CC1 was read as TcdB inh -1.0.
Screening O=C(O)c1cccc(-c2ccc(/C=c3/sc4nc5ccccc5n4c3=O)o2)c1 returned FadD28 FP inh 6.7, UGM FP inh -5.0, Mtb BioA inh -2.2, RecA splice inh -7.9, Rv3671c protease 4.9 and TcdB inh -2.7.
For COc1cc(C2CC(c3cccs3)=NN2C(=O)CCl)ccc1OC(F)F (stereo unspecified) the results were FadD28 FP inh -1.8, UGM FP inh 0.6, Mtb BioA inh -13.8, RecA splice inh 80.0*, Rv3671c protease -3.7, TcdB inh -0.1 and GFP chromo cs 1.8*.
`CN(C)C(=O)[C@H]1[C@H](CO)[C@H]2Cn3c(ccc(C4=CCCC4)c3=O)[C@@H]1N2CC1CCCC1` gave TcdB inh -0.4.
`C[C@@H]1CCCCO[C@@H](CN(C)C(=O)Nc2ccccc2)[C@H](C)CN([C@@H](C)CO)C(=O)c2cc(NS(=O)(=O)c3ccc(Cl)cc3)ccc2O1` gave Mtb BioA inh -0.3 and TcdB inh 0.1.
Screening O=C(C[C@@H]1C=C[C@H](NS(=O)(=O)c2ccccc2)[C@@H](CO)O1)NCc1ccccc1F returned Mtb BioA inh -3.4 and TcdB inh -10.6.
Screening COC(=O)Cc1[nH]nc2c1C1(CCSCC1)C(C#N)=C(N)O2 returned FadD28 FP inh -0.6, UGM FP inh -0.4, RecA splice inh 65.6*, Rv3671c protease 4.9, TcdB inh -1.3 and GFP chromo cs 16.7*.
For CCN1[C@H](C(=O)NCc2ccccc2)[C@@H](CO)[C@@H]2Cn3c(ccc(-c4ccncc4)c3=O)[C@@H]21 the results were Mtb BioA inh -0.8 and TcdB inh 2.0.
`N#C/C(=C\c1ccccc1[N+](=O)[O-])C(=O)NCc1ccccc1` gave FadD28 FP inh -4.2, UGM FP inh -6.5, RecA splice inh 11.8, Rv3671c protease 3.9 and TcdB inh 1.0.
Cc1ccc(NC2=CC(=O)C(=O)c3ccccc32)cc1 was read as FadD28 FP inh 0.2, UGM FP inh 1.4, Mtb BioA inh 1.1, RecA splice inh 53.7*, Rv3671c protease -65.1 and GFP chromo cs 1.17*.
Fc1cccc(CSc2nnc3c(n2)[nH]c2ccccc23)c1 was read as FadD28 FP inh -3.7, UGM FP inh 0.4, RecA splice inh 0.6, Rv3671c protease -15.5 and TcdB inh 0.9.
N#CC1=C(N)Oc2n[nH]c(-c3ccc(F)cc3)c2C1c1cccnc1 (stereo unspecified) was read as FadD28 FP inh -3.9, Mtb BioA inh -0.1, RecA splice inh 75.4* and GFP chromo cs 15.6*.
Nc1nc(Cl)cc(NCCc2ccc(O)cc2)n1 was read as FadD28 FP inh -2.6, UGM FP inh 2.8, RecA splice inh -0.5, Rv3671c protease -9.6 and TcdB inh 13.5*.
Cn1c(-[n+]2c(-c3ccccc3)cc(-c3ccccc3)cc2-c2ccccc2)nc2c([N+](=O)[O-])cccc21 was read as FadD28 FP inh -2.3, UGM FP inh -0.3, Mtb BioA inh -0.9, RecA splice inh 33.4*, Rv3671c protease -0.7, TcdB inh -10.7 and GFP chromo cs 29.9*.
Screening CCN1[C@@H]2c3ccc(-c4ccccc4OC)c(=O)n3C[C@@H]2[C@@H](CO)[C@@H]1C(=O)NCCCN(C)C returned TcdB inh 0.2.
COc1ccc(CN2C(=O)C(Cc3ccccc3)Nc3ncnc(N4CCOCC4)c32)cc1 (stereo unspecified) was read as FadD28 FP inh 0.1, UGM FP inh -0.5, Mtb BioA inh -0.1, RecA splice inh 0.5, Rv3671c protease -12.6 and TcdB inh -0.6.
